# Compound activity as filed in PubChem BioAssay.
# Many of the other results were omitted from the sample, so hits are more common in it than they were.
# RmlCD inh 1536 – inhibitors of Mycobacterium tuberculosis RmlC and RmlD coupled enzymes; P9WH09+P9WH11; RmlC+RmlD coupled enzyme assay, percent inhibition; primary screen in compound mixtures; inhibition, % at 3.6 µM; 0.03% of 160,000 active; in the data active means inhibition mostly above about 34%, no sharp cut-off
# Target sequence (P9WH09 whole entry, looked up): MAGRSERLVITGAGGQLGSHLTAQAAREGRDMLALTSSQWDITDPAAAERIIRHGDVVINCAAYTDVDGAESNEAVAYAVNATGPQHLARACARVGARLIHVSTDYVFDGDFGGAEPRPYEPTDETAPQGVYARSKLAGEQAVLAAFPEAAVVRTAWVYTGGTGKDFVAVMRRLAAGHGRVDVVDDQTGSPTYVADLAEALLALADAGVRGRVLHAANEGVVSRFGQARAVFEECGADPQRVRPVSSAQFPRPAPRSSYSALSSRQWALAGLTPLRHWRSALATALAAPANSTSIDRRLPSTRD
# Target sequence (P9WH11 whole entry, looked up): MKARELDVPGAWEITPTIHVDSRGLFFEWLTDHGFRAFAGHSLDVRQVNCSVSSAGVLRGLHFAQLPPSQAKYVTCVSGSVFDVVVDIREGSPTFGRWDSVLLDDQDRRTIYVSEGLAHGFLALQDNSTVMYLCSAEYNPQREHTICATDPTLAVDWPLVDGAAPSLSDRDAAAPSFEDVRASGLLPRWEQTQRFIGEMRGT
# * = called active by the depositor.
SMILES,RmlCD inh 1536
CC(=O)Nc1sc(N/N=C/c2ccc(C)cc2)nc1-c1ccc(C)cc1,-6
O=C(N/N=C/c1ccc(F)c(F)c1)c1cc2c(s1)-c1ccccc1CC2,16
CCOc1ccccc1OCC(=O)NCCc1ccc(S(N)(=O)=O)cc1,-7
COc1ccc(-c2nc3cnccn3c2Nc2ccc(C)cc2)cc1,12
CCCCCCCC[n+]1c(C)n(-c2ccccc2)c2ccc(NC(C)=O)cc21,-10
CCc1cccc(CC)c1NC(=O)COC(=O)CC1c2ccccc2CCN1S(=O)(=O)c1ccccc1 (centres undefined),6
CN(C)S(=O)(=O)c1ccc(S(=O)(=O)Nc2ccc3c(c2)oc2ccccc23)cc1,-1
COC(=O)c1cc(=O)c2cccc(OC)c2[nH]1,62*
NC(=S)N/N=C/c1ccccc1OCCSc1ccc(Cl)cc1,33
CNC(=S)N/N=C/c1cc(Br)cc(Br)c1O,-8
CCn1c(-c2ccc(F)cc2)cnc1SCC(=O)N1CCCCC1C (centres undefined),4
CC(C)(C)c1nnc(NC(=O)c2cccnc2)s1,4
Cc1cc(=O)oc2cc(NC(=O)C3CCCC3)ccc12,-12
CC(C)Oc1ccc(C(=O)Nc2cccc3cccnc23)cc1,5
COc1ccc2cc3cc(C(=O)NCCCN4CCOCC4)oc3nc2c1,51*
COc1ccc(OC)c2[nH]c(=O)c(CCNC(C)=O)cc12,-10
COc1ccc(-c2c(C)oc3c(CN4CCN(CCO)CC4)c(O)ccc3c2=O)cc1OC,-1
Cc1nn(CC(=O)NCc2cc3ccccc3[nH]2)c(C)c1[N+](=O)[O-],5
COc1cccc2c(=O)cn[nH]c12,-1
Nc1ccc(-c2nc3ccccc3[nH]2)cc1,4
Cc1oc2c(CN3CCCC3)c(O)ccc2c(=O)c1Oc1ccccc1Br,9
Cc1cc(C)n2ncc(/C(N)=N/OC(=O)Nc3ccc(Cl)cc3)c2n1,12
CCC(CC)NC(=O)Cc1ccccc1OC,12
CCOC(=O)CNc1c(-c2ccc(F)cc2)nc2cnccn12,51*
CCn1nc(C)c([N+](=O)[O-])c1C(=O)NNC(=O)c1ccccc1Cl,8
SMILES,RmlCD inh 1536
COc1ccc2oc(=O)c(/C(C)=N/NC(=O)c3ccncc3)cc2c1,8
Cc1c(NC2(C#N)CCCC2)c(=O)n(-c2ccccc2)n1C,0
O=C(Cn1cnc2cc([N+](=O)[O-])ccc2c1=O)Nc1ccccc1-c1ccccc1,-40
Cc1csc2c(N3CCN(C(=S)Nc4ccc(F)cc4F)CC3)ncnc12,8
COc1cc(Nc2ncnc(N)n2)cc(OC)c1,5
Cc1ccc(S(=O)(=O)CCSc2n[nH]c(=O)n2-c2ccc3c(c2)OCCO3)cc1,42
CCN1CCN(CCCNC(=O)c2cc3cc4ccc(OC)cc4nc3o2)CC1,-3
CCNC(=O)c1cc2c(=O)n3cccc(C)c3nc2n(Cc2ccc(C)cc2)c1=N,57*
O=C(CNc1cccc2ccccc12)N/N=C/c1ccc([N+](=O)[O-])cc1,-1
CC(C)CC(C(=O)Oc1ccc2c3c(c(=O)oc2c1)CCC3)N1C(=O)c2ccccc2C1=O (centres undefined),55*
O=C(Nc1nnc(SCc2ccc(F)cc2)s1)c1ccccn1,8
COC(CNC(=O)c1coc2nc3ccccc3nc12)OC,74*
O=C(NCC1CCCO1)c1coc2nc3ccccc3nc12 (centres undefined),-5
O=C(COC(=O)c1ccccc1[N+](=O)[O-])Nc1cc(S(=O)(=O)N2CCOCC2)ccc1N1CCCC1,7
C#CCCOC(=O)N1C2=NC(C(=O)OC)=C(C(=O)OC)[C@@H]3N(CC=C)c4ccccc4[C@]23C[C@H]1C(=O)OC,-5
COc1cccc(/C=N/n2nnc3c(cnn3-c3ccccc3)c2=O)c1,-3
CN(C)c1cc[n+](CC(=O)c2ccc(-c3ccccc3)cc2)cc1,-9
COc1cc(NC(=O)c2cccc(Br)c2)nc(OC)n1,4
O=C(O)c1ccc(-c2nc3ccccc3[nH]2)cc1,95*
COc1cc(C(=O)O)nc(OC)n1,2
CCOC(=O)c1sc(NC(=O)c2ccccc2OCC)nc1C,-12
Cc1nc2c(c(=O)n1CCC1=CCCCC1)c1nc3ccccc3nc1n2/N=C/c1ccccc1,34*
O=c1cc(CNc2ccc(Br)cc2)nc2sccn12,-9
C[C@@H](c1ncncc1F)[C@](O)(Cn1cncn1)c1ccc(F)cc1F,-3
O=C(Oc1ccc2c3c(c(=O)oc2c1)CCCC3)c1ccco1,10
SMILES,RmlCD inh 1536
O=C(CNC(=O)c1cccs1)OCC(=O)c1ccccc1Cl,7
CCCCNCc1cc2ccccc2o1,-10
Cc1ccc2c(c1)C(C)CC(C)(C)N2C(=O)CN1CCN(C)CC1 (centres undefined),-7
Cc1oc(-c2cccc(C(F)(F)F)c2)nc1CN1CCOCC1,8
CNC(=O)c1cc2c(s1)-c1ccccc1CC2,57*
CCOC(=O)c1sc(Nc2nc3c(OC)cccc3s2)nc1C,74*
CN1CCN(C(=O)CNc2ccc(C(F)(F)F)cc2[N+](=O)[O-])CC1,-7
